# Results as given in PubChem BioAssay (NCATS).
# Where “and” joins values, the source holds several entries; their conditions need not be identical. Equal entries are not always repeated. Inconclusive results are not listed. Entries that show only a call come without a potency. More than one record can exist for a structure, and the calls need not agree. Calls of active or inactive are those of the source. Unless noted, the call rests on the fitted dose curve; in most records, active means well fitted curve in the direction sought with a large enough effect; inconclusive means small, poorly fitted or top-dose-only effect, or another doubt; inactive means no such curve, though single readings can be large; an effect the other way counts as inactive or inconclusive.
# Columns and labels:
# [1] = Primary qHTS for small molecule stabilizers of the endoplasmic reticulum resident proteome: Secreted ER Calcium Modulated Protein (SERCaMP) assay (AID 1508630)
# Summary of the method: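 The SH-SY5Y reporter protocol was run at 3 concentrations up to 38.3 uM (primary) or 11 concentrations (follow-up): 16 h compound, 100 nM thapsigargin for 4 h, then extracellular luciferase luminescence.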
# [2] = A High-Content qHTS Against Drug Library for the Identification of Small Molecules that Inhibit DYT1 Early Onset Primary Dystonia-Associated Cell Pathology (AID 1645839; calls by dose curve)
# Summary of the method: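 High-content imaging quantified EGFP-TorsinA mislocalization in HEK293-derived cells inducibly expressing DYT1 mutant torsinA, after 48 h exposure to compound given together with tetracycline induction. Cell count served as a toxicity channel alongside %pathology.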
# [3] = biological target: Cytochrome P450 2D6 (Homo sapiens) (UniProt P10635); assay: Cytochrome P450 family 2 subfamily D member 6 (CYP2D6) small molecule antagonists: luciferase biochemical (cell-free) qHTS assay (AID 1645840; active means well fitted curve in the direction sought with a large enough effect in the repeat runs; an effect the other way counts as inactive or inconclusive; further: nearly all actives have a fitted effect of over 55% in size; further: potency means the concentration at half of the fitted maximal effect)
# Summary of the method: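 P450-Glo CYP2D6 system: proluciferin substrate converted by enzyme to luciferin, read by luminescence proportional to activity. Enzyme-substrate mix with compound 10 min at room temperature, then NADPH regeneration 1 h before detection reagent.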
# [4] = biological target: Cytochrome P450 2C9 (Homo sapiens) (UniProt P11712); assay: Cytochrome P450 family 2 subfamily C member 9 (CYP2C9) small molecule antagonists: luciferase biochemical (cell-free) qHTS assay (AID 1645842; active means well fitted curve in the direction sought with a large enough effect in the repeat runs; an effect the other way counts as inactive or inconclusive; further: nearly all actives have a fitted effect of over 55% in size; further: potency means the concentration at half of the fitted maximal effect)
# Summary of the method: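 P450-Glo CYP2C9 system: proluciferin substrate with enzyme in mix containing 0.4% BSA, 10 min at room temperature, then NADPH regeneration solution added and incubated 1 h at 37C. Detection reagent stopped reaction; luminescence read after 20 min as RLU.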
# [5] = Confirmatory qHTS to identify inhibitors of SARS-CoV-2 cell entry (AID 1645844; calls by dose curve; further: nearly all actives have a fitted effect of over 45% in size; further: potency means the concentration at half of the fitted maximal effect)
# Summary of the method: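 Luminescence entry read-out after 48 h: spike-pseudotyped MLV particles (Wuhan-Hu-1, 19-aa C-terminal truncation) added to compound-pretreated (1 h) HEK293-ACE2 cells; Data were normalised to bald PP and spike PP wells.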
# [6] = VSVG counterscreen qHTS to identify inhibitors of SARS-CoV-2 cell entry (AID 1645847; calls by dose curve; further: nearly all actives have a fitted effect of over 65% in size; further: potency means the concentration at half of the fitted maximal effect)
# Summary of the method: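 HEK293-ACE2 cells (Expi293F, human ACE2) pretreated 1 h with compound, then infected with MLV-based VSV-G pseudotyped particles for 48 h at 37 C; luciferase luminescence normalized to VSV-G PP and bald PP wells.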
# [7] = Primary qHTS for inhibitors of nuclear receptor binding SET domain protein 2 (NSD2) in an isogenic RCH-ACV NSD2 p.E1099K mutant (9B) (AID 1645876); further: nearly all actives have a fitted effect of over 70% in size; further: potency means the concentration at half of the fitted maximal effect
# [8] = Primary qHTS for inhibitors of nuclear receptor binding SET domain protein 2 (NSD2) in an RCH-ACV wild type WT cells (2C) (AID 1645877); further: nearly all actives have a fitted effect of over 70% in size; further: potency means the concentration at half of the fitted maximal effect
# [9] = Cytotoxicity counterscreen for inhibitors of SARS-CoV-2 cell entry (AID 1645845; calls by dose curve; further: nearly all actives have a fitted effect of over 50% in size)
# Summary of the method: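 ATP-content luminescence (ATPLite 1step, 15 min RT) read after 48 h compound exposure of Expi293F cells stably expressing human ACE2; normalized to cells-only wells and media-only wells.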
# [10] = Primary qHTS to identify inhibitors of SARS-CoV-2 cell entry (AID 1645846; calls by dose curve; further: nearly all actives have a fitted effect of over 45% in size); settings: activity change, negative = inhibition: at 57.1 µM (top of the series) unless noted
# Summary of the method: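 HEK293 cells stably expressing human ACE2, pre-treated 1 h with compound, then infected with MLV particles pseudotyped with Wuhan-Hu-1 spike (C-terminal 19-aa truncation). Luciferase luminescence after 48 h at 37 °C, normalised to spike PP and bald PP.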
# [11] = biological target: Papain (Carica papaya) (UniProt P00784); assay: Primary qHTS assay for inhibitors of the protease papain (AID 1645873);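 further: papain turnover of Z-FR-AMC read as the AMC fluorescence gain over 10 min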
# Chain of Papain (Carica papaya) (P00784 whole entry, looked up): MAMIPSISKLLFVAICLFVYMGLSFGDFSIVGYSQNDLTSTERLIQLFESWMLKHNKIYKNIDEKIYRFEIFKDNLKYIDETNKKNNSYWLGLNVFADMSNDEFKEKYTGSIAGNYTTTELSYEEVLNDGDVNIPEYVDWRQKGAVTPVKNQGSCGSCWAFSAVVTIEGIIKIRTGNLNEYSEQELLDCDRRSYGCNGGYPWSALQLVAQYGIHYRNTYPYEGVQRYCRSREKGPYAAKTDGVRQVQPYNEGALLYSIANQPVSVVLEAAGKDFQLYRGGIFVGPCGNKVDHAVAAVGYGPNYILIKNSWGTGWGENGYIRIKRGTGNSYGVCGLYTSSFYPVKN
# Chain of Cytochrome P450 2D6 (Homo sapiens) (P10635 whole entry, looked up): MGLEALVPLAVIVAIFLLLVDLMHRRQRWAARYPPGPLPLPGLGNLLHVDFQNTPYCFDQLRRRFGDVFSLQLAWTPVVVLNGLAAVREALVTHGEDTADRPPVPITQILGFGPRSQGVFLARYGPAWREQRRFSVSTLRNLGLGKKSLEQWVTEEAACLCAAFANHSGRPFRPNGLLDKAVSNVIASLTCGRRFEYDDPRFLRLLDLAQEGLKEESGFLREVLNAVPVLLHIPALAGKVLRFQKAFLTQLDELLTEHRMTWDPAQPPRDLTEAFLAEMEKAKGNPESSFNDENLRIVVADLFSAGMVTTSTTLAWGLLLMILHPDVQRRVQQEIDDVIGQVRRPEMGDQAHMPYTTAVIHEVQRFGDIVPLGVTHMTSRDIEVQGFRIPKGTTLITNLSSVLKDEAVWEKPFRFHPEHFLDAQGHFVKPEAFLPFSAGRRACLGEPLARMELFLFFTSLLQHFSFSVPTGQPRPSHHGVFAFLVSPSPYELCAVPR
# Chain of Cytochrome P450 2C9 (Homo sapiens) (P11712 whole entry, looked up): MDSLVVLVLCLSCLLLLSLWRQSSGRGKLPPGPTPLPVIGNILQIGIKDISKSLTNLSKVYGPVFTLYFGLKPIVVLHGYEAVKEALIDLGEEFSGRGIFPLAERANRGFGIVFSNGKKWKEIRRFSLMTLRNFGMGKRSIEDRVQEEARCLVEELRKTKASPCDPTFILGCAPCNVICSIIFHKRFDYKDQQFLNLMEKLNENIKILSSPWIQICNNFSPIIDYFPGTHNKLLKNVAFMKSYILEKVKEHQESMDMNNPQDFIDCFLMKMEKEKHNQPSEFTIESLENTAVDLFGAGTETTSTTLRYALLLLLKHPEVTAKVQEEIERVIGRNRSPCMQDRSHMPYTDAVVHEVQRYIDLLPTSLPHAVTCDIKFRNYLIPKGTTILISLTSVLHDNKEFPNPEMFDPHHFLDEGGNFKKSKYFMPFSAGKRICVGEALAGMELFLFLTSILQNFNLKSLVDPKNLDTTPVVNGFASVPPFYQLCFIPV
compound,measurement,setting,value
C#C[C@]1(O)CC[C@H]2[C@@H]3CCC4=CC(=O)CC[C@]4(C)[C@H]3CC[C@@]21C,Potency,[1],inactive
same,outcome,[2],inactive
same,Potency,[3],inactive
same,Potency,[4],inactive
COc1cccc2c1C(=O)c1c(O)c3c(c(O)c1C2=O)C[C@@](O)(C(=O)CO)CC3OC1CC(N2CCOC(OC)C2)C(O)C(C)O1 (stereo not given in full),Potency,[1],inactive
same,outcome,[2],inactive
same,Potency,[3],inactive
same,Potency,[4],3.47 µM (active)
same,Potency,[5],0.0482 µM (active)
same,Potency,[6],0.0482 µM (active)
same,Potency,[7],4.7 nM (active)
same,Potency,[8],0.0033 µM (active)
COc1cccc(C(=O)CCN[C@@H](C)[C@H](O)c2ccccc2)c1,Potency,[1],inactive
same,Potency,[9],inactive
same,Potency,[7],16800 nM (active)
same,Potency,[8],9.44 µM (active)
Cc1ncsc1CCCl,Potency,[1],inactive
same,Potency,[4],inactive
same,Potency,[9],inactive
same,"activity change, negative = inhibition",[10],-22.5%
same,outcome,[11],inactive
same,Potency,[7],inactive
same,Potency,[8],inactive
Oc1ccc(Cl)cc1,outcome,[2],inactive
same,Potency,[4],inactive
same,Potency,[9],inactive
same,"activity change, negative = inhibition",[10],-1.58%
same,Potency,[7],inactive
same,Potency,[8],inactive
COc1cc(CC(C)N)cc(OC)c1OC (stereo not given),outcome,[2],inactive
same,Potency,[3],30.6 µM (active)
same,Potency,[4],inactive
O=C1c2ccccc2C(=O)c2ccccc21,Potency,[1],inactive
same,outcome,[2],inactive
same,Potency,[3],inactive
same,Potency,[9],inactive
same,Potency,[10],inactive
same,Potency,[7],inactive
same,Potency,[8],inactive
O=c1[nH]c2ccccc2n1C1CCNCC1,Potency,[1],inactive
same,Potency,[4],inactive
same,Potency,[7],inactive
same,Potency,[8],inactive
CCCCCCCCCC(=O)O[C@H]1CC[C@H]2[C@@H]3CCC4=CC(=O)CC[C@@H]4[C@H]3CC[C@]12C,Potency,[1],inactive
same,Potency,[4],12.3 µM (active)
same,Potency,[7],inactive
same,Potency,[8],inactive
O=C1OC(c2ccc(O)c(S(=O)(=O)O)c2)(c2ccc(O)c(S(=O)(=O)O)c2)c2c(Br)c(Br)c(Br)c(Br)c21,Potency,[1],inactive
same,Potency,[4],inactive
same,Potency,[9],inactive
same,Potency,[10],inactive
same,Potency,[7],inactive
same,Potency,[8],inactive
CCC(C)(C)c1ccc(O)cc1,Potency,[1],inactive
same,outcome,[2],inactive
same,Potency,[3],inactive
same,Potency,[7],inactive
CCOC(=O)CC(SP(=S)(OC)OC)C(=O)OCC (stereo not given),Potency,[1],inactive
same,Potency,[4],1.3 µM (active) and 1.74 µM (active)
same,Potency,[9],inactive
same,Potency,[7],30.6 µM (active) and inactive
same,Potency,[8],inactive
C[C@@H](N)[C@@H](O)c1ccccc1,Potency,[1],inactive
same,Potency,[4],inactive
same,Potency,[9],inactive
same,Potency,[10],inactive
same,Potency,[7],inactive
same,Potency,[8],inactive
COP(=S)(OC)Oc1cc(Cl)c(Cl)cc1Cl,Potency,[1],inactive
same,outcome,[2],inactive
same,Potency,[3],inactive
same,Potency,[4],6.92 µM (active)
same,Potency,[9],inactive
same,Potency,[10],inactive
same,Potency,[7],inactive
same,Potency,[8],inactive
CC(C)(C)NCC(O)c1ccccc1Cl (stereo not given),Potency,[1],inactive
same,outcome,[2],inactive
same,Potency,[3],12.3 µM (active)
same,Potency,[9],inactive
same,Potency,[10],inactive
same,outcome,[11],inactive
same,Potency,[7],inactive
same,Potency,[8],inactive
CC1(C)C(C=C(Cl)Cl)C1C(=O)OC(C#N)c1cccc(Oc2ccccc2)c1 (stereo not given),Potency,[1],inactive
same,outcome,[2],inactive
same,Potency,[3],inactive
same,Potency,[7],inactive
same,Potency,[8],inactive
COC(=O)C(Cl)C(=O)OC,Potency,[1],inactive
same,Potency,[7],inactive
same,Potency,[8],inactive
CCC(C)C(C)(COC(N)=O)COC(N)=O (stereo not given),Potency,[1],inactive
same,outcome,[2],inactive
same,Potency,[9],inactive
same,"activity change, negative = inhibition",[10],-15.3%
same,Potency,[7],inactive
same,Potency,[8],inactive
CN1C(=O)CCS(=O)(=O)C1c1ccc(Cl)cc1 (stereo not given),Potency,[1],inactive
same,Potency,[3],inactive
same,Potency,[4],inactive
same,Potency,[9],inactive
same,"activity change, negative = inhibition",[10],-18.3% and 4.93%
same,outcome,[11],inactive
same,Potency,[7],inactive
same,Potency,[8],inactive
Cc1cc2c(cc1CC(=O)c1sccc1S(=O)(=O)Nc1onc(C)c1Cl)OCO2,Potency,[5],inactive
same,Potency,[9],inactive
same,Potency,[10],inactive
same,"activity change, negative = inhibition",[10],-56.4%
same,Potency,[6],inactive
Cc1c(C)c2c(c(C)c1O)CCC(C)(COc1ccc(CC3SC(=O)NC3=O)cc1)O2 (stereo not given),Potency,[5],34.1 µM (active)
same,Potency,[9],inactive
same,Potency,[6],24.1 µM (active)
CCOc1ccc2nc3cc(N)ccc3c(N)c2c1,Potency,[5],24.1 µM (active)
same,Potency,[6],21.5 µM (active)
Oc1ccc(Cl)c2cccnc12,Potency,[5],2.71 µM (active)
same,Potency,[6],3.04 µM (active)
COc1cccc2c1C(=O)c1c(O)c3c(c(O)c1C2=O)C[C@@](O)(C(=O)CO)C[C@@H]3O[C@H]1C[C@H](N)[C@@H](O)[C@H](C)O1,Potency,[5],0.0961 µM (active)
same,Potency,[9],inactive
same,"activity change, negative = inhibition",[10],-93.2% and -92.9%
same,Potency,[6],0.0961 µM (active)
CC(=O)N(CC(O)CO)c1c(I)c(C(=O)NCCO)c(I)c(C(=O)NCC(O)CO)c1I (stereo not given),Potency,[9],inactive
CN1[C@@H]2CC[C@H]1CC(OC(c1ccccc1)c1ccccc1)C2 (stereo not given in full),Potency,[5],6.81 µM (active)
same,Potency,[9],inactive
